# The source made the active and inactive calls. How the calls were made is not given here.
# Target: Pantothenate synthetase (Mycobacterium tuberculosis (strain ATCC 25618 / H37Rv)) (UniProt P9WIL5)
# Test: Coupled enzyme confirmation of inhibitors against recombinant Mtb PanC (AID 375);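 further: 0% = full reaction with vehicle and 100% = no enzyme background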
# Conditions: coupled enzyme assay; at 10 µM, stronger effect = higher value
# Chain of Pantothenate synthetase (Mycobacterium tuberculosis (strain ATCC 25618 / H37Rv)) (P9WIL5 whole entry, looked up): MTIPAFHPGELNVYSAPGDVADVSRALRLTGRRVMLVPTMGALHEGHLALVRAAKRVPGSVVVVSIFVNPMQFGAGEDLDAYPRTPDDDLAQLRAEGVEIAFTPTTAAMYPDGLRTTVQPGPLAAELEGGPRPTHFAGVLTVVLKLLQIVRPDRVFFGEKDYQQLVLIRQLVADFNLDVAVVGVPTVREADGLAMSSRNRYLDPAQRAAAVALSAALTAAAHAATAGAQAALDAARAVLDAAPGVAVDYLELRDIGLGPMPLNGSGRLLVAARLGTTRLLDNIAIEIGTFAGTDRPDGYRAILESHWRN
row,SMILES,inhibition
1,Cc1occc1-c1nnc(SCC(=O)N2CCc3ccccc32)o1,0% (inactive)
2,COc1ccccc1-c1cc(C(=O)NCCCn2ccnc2)no1,0% (inactive)
3,O=C(CN1CCCC1)Nc1ccc(NC(=O)Nc2ccccc2)cc1,0% (inactive)
4,O=C(CSc1nnc(-c2ccncc2)o1)Oc1ccccc1,0% (inactive)
5,CC1CN(C(=O)c2cc3cc(Cl)cc(Cl)c3oc2=O)CC(C)O1 (configuration not stated),0% (inactive)
6,COc1cc2c(cc1OC)C(C)N(C(=O)Cn1ncc3c1-c1ccccc1OC3)CC2 (configuration not stated),0% (inactive)
7,CCc1nnc(NC(=O)CSc2nnc(Cc3ccccc3)n2-c2ccc(OC)cc2)s1,7% (inactive)
8,COC(=O)/C=c1\sc2ncnn2c1=O,0% (inactive)
9,COC(=O)CCn1nnc(-c2cccs2)n1,1% (inactive)
10,CNC(=O)CN(C#N)c1nc(N(C)C)nc(N(C)C)n1,0% (inactive)
11,Cc1ccc(-n2nnnc2SCC(=O)Nc2c(C)n(C)n(-c3ccccc3)c2=O)cc1,0% (inactive)
12,O=C(Nc1ccccc1Cl)c1c(F)c(F)c(F)c(F)c1F,6% (inactive)
13,N#C/C(C(=O)NCc1ccco1)=C1/SC(Cc2ccc(F)cc2)C(=O)N1c1ccccc1 (configuration not stated),0% (inactive)
14,COCC(C)NC(=O)NC(=O)c1ccc(Cl)cc1 (configuration not stated),0% (inactive)
15,S=C(c1ccc(-c2cc(Cl)ccc2Cl)o1)N1CCOCC1,0% (inactive)
16,O=S(=O)(NC1CCCCC1NS(=O)(=O)c1ccc(F)cc1)c1ccc(F)cc1 (configuration not stated),0% (inactive)
17,COCCn1c(=O)[nH]c2cc(C(=O)NCCCN3CCN(c4ccc(F)cc4)CC3)ccc2c1=O,0% (inactive)
